Reference: PubChem BioAssay AID1508601 (ICCB-Longwood Screening Facility, Harvard Medical School, 2020)
In all, about 5,700 compounds went through this assay and about 85 (1%) were called active. Cut-off read from the data, not from the text of the source: active = p53-positive nuclei above about 36% (passing the limit was not always enough); inactive = the rest. The entries come from a sample that favours actives as a whole.

Experiments:
[1] = p53 stabilisation in HPV-positive human cells, imaging, p53-positive nuclei imaging, 24 h, 48 h (AID 1508601); settings: 24/48 h
[2] = target: Cellular tumor antigen p53 (Homo sapiens) (UniProt P04637); experiment: as above; settings: 24/48 h, stronger effect = higher value
[3] = measured here: cell number at 24 h, Library stock concentration: 3.33 mM
[4] = measured here: cell number at 48 h, Library stock concentration: 3.33 mM
[5] = Library stock concentration: 3.33 mM
[6] = measured here: p53 positive nuclei at 24 h, Library stock concentration: 3.33 mM
[7] = measured here: cell number at 24 h, Library stock concentration: 80 uM
[8] = measured here: cell number at 24 h, Library stock concentration: 400 uM
[9] = measured here: cell number at 24 h, Library stock concentration: 2 mM
[10] = measured here: cell number at 24 h, Library stock concentration: 10 mM
[11] = measured here: cell number at 48 h, Library stock concentration: 80 uM
[12] = measured here: cell number at 48 h, Library stock concentration: 400 uM
[13] = measured here: cell number at 48 h, Library stock concentration: 2 mM
[14] = measured here: cell number at 48 h, Library stock concentration: 10 mM
[15] = Library stock concentration: 80 uM
[16] = Library stock concentration: 400 uM
[17] = Library stock concentration: 2 mM
[18] = Library stock concentration: 10 mM
[19] = measured here: p53 positive nuclei at 24 h, Library stock concentration: 80 uM
[20] = measured here: p53 positive nuclei at 24 h, Library stock concentration: 400 uM
[21] = measured here: p53 positive nuclei at 24 h, Library stock concentration: 2 mM
[22] = measured here: p53 positive nuclei at 24 h, Library stock concentration: 10 mM
[23] = measured here: cell number at 24 h, concentration not given here
[24] = measured here: cell number at 48 h, concentration not given here
[25] = measured here: p53 positive nuclei at 24 h, concentration not given here

Sequence of Cellular tumor antigen p53 (Homo sapiens) (P04637 whole entry, looked up): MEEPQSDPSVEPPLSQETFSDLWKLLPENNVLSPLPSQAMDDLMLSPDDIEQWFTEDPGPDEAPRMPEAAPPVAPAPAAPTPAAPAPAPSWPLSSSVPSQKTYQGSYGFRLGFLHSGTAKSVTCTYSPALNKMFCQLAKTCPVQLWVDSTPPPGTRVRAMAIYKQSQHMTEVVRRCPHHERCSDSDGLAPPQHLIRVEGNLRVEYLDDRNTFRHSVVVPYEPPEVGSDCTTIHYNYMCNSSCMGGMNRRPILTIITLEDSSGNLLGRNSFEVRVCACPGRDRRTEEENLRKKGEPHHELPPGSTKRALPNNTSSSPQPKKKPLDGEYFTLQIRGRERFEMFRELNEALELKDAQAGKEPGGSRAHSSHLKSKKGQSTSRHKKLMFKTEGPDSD

## O=c1[nH]c2ccc(Cl)cc2c(NC2CN3CCC2CC3)c1-c1nc2ccccc2[nH]1 (stereo not drawn)
[1]; [3]
  nuclei count, normalised: 52.7%
[1]; [4]
  nuclei count, normalised: 33.7%
[2]; [5]
  p53-positive nuclei, normalised: 34% (inactive)
[2]; [6]
  p53-positive nuclei, normalised: 8.33%

## C[C@]12C=CC(=O)C=C1CC[C@@H]1[C@@H]2CC[C@]2(C)OC(=O)CC[C@@H]12
[1]; [7]
  nuclei count, normalised: 87.6%
[1]; [8]
  nuclei count, normalised: 90.3%
[1]; [9]
  nuclei count, normalised: 93%
[1]; [10]
  nuclei count, normalised: 89.5%
[1]; [11]
  nuclei count, normalised: 95.1%
[1]; [12]
  nuclei count, normalised: 95%
[1]; [13]
  nuclei count, normalised: 99.5%
[1]; [14]
  nuclei count, normalised: 97.4%
[2]; [15]
  p53-positive nuclei, normalised: -0.0445% (inactive)
[2]; [16]
  p53-positive nuclei, normalised: 0.096% (inactive)
[2]; [17]
  p53-positive nuclei, normalised: -0.0494% (inactive)
[2]; [18]
  p53-positive nuclei, normalised: -0.00393% (inactive)
[2]; [19]
  p53-positive nuclei, normalised: -0.0455%
[2]; [20]
  p53-positive nuclei, normalised: 0.101%
[2]; [21]
  p53-positive nuclei, normalised: 0.166%
[2]; [22]
  p53-positive nuclei, normalised: -0.0487%

## CC1=CC(=O)c2c(O)cccc2C1=O
[1]; measured here: cell number at 24 h, Library stock concentration: 500 nM
  nuclei count, normalised: 119%
[1]; measured here: cell number at 24 h, Library stock concentration: 1.5 uM
  nuclei count, normalised: 116%
[1]; measured here: cell number at 24 h, Library stock concentration: 4.6 uM
  nuclei count, normalised: 126%
[1]; measured here: cell number at 24 h, Library stock concentration: 13.7 uM
  nuclei count, normalised: 115%
[1]; measured here: cell number at 24 h, Library stock concentration: 41 uM
  nuclei count, normalised: 118%
[1]; measured here: cell number at 24 h, Library stock concentration: 123 uM
  nuclei count, normalised: 108%
[1]; measured here: cell number at 24 h, Library stock concentration: 370 uM
  nuclei count, normalised: 94.6%
[1]; measured here: cell number at 24 h, Library stock concentration: 1.111 mM
  nuclei count, normalised: 55.5%
[1]; measured here: cell number at 24 h, Library stock concentration: 3.333 mM
  nuclei count, normalised: 48.6%
[1]; [10]
  nuclei count, normalised: 49%
[1]; measured here: cell number at 48 h, Library stock concentration: 500 nM
  nuclei count, normalised: 113%
[1]; measured here: cell number at 48 h, Library stock concentration: 1.5 uM
  nuclei count, normalised: 115%
[1]; measured here: cell number at 48 h, Library stock concentration: 4.6 uM
  nuclei count, normalised: 120%
[1]; measured here: cell number at 48 h, Library stock concentration: 13.7 uM
  nuclei count, normalised: 115%
[1]; measured here: cell number at 48 h, Library stock concentration: 41 uM
  nuclei count, normalised: 118%
[1]; measured here: cell number at 48 h, Library stock concentration: 123 uM
  nuclei count, normalised: 111%
[1]; measured here: cell number at 48 h, Library stock concentration: 370 uM
  nuclei count, normalised: 102%
[1]; measured here: cell number at 48 h, Library stock concentration: 1.111 mM
  nuclei count, normalised: 32.4%
[1]; measured here: cell number at 48 h, Library stock concentration: 3.333 mM
  nuclei count, normalised: 31.9%
[1]; [14]
  nuclei count, normalised: 32.5%
[2]; Library stock concentration: 500 nM
  p53-positive nuclei, normalised: -0.129% (inactive)
[2]; Library stock concentration: 1.5 uM
  p53-positive nuclei, normalised: -0.0912% (inactive)
[2]; Library stock concentration: 4.6 uM
  p53-positive nuclei, normalised: 0.131% (inactive)
[2]; Library stock concentration: 13.7 uM
  p53-positive nuclei, normalised: -0.0585% (inactive)
[2]; Library stock concentration: 41 uM
  p53-positive nuclei, normalised: -0.0569% (inactive)
[2]; Library stock concentration: 123 uM
  p53-positive nuclei, normalised: 0.196% (inactive)
[2]; Library stock concentration: 370 uM
  p53-positive nuclei, normalised: -0.0821% (inactive)
[2]; Library stock concentration: 1.111 mM
  p53-positive nuclei, normalised: 48.3% (active)
[2]; Library stock concentration: 3.333 mM
  p53-positive nuclei, normalised: 2.14% (inactive)
[2]; [18]
  p53-positive nuclei, normalised: -0.248% (inactive)
[2]; measured here: p53 positive nuclei at 24 h, Library stock concentration: 500 nM
  p53-positive nuclei, normalised: 0.0252%
[2]; measured here: p53 positive nuclei at 24 h, Library stock concentration: 1.5 uM
  p53-positive nuclei, normalised: 0.031%
[2]; measured here: p53 positive nuclei at 24 h, Library stock concentration: 4.6 uM
  p53-positive nuclei, normalised: -0.0368%
[2]; measured here: p53 positive nuclei at 24 h, Library stock concentration: 13.7 uM
  p53-positive nuclei, normalised: 0.0863%
[2]; measured here: p53 positive nuclei at 24 h, Library stock concentration: 41 uM
  p53-positive nuclei, normalised: -0.027%
[2]; measured here: p53 positive nuclei at 24 h, Library stock concentration: 123 uM
  p53-positive nuclei, normalised: 0.171%
[2]; measured here: p53 positive nuclei at 24 h, Library stock concentration: 370 uM
  p53-positive nuclei, normalised: 0.0792%
[2]; measured here: p53 positive nuclei at 24 h, Library stock concentration: 1.111 mM
  p53-positive nuclei, normalised: 61.6%
[2]; measured here: p53 positive nuclei at 24 h, Library stock concentration: 3.333 mM
  p53-positive nuclei, normalised: 3.81%
[2]; [22]
  p53-positive nuclei, normalised: -0.148%

## O=C1C(=O)c2cccc3cccc1c23
[1]; [7]
  nuclei count, normalised: 115%
[1]; [8]
  nuclei count, normalised: 118%
[1]; [9]
  nuclei count, normalised: 118%
[1]; [10]
  nuclei count, normalised: 109%
[1]; [11]
  nuclei count, normalised: 119%
[1]; [12]
  nuclei count, normalised: 112%
[1]; [13]
  nuclei count, normalised: 115%
[1]; [14]
  nuclei count, normalised: 115%
[2]; [15]
  p53-positive nuclei, normalised: 0.0597% (inactive)
[2]; [16]
  p53-positive nuclei, normalised: 0.0621% (inactive)
[2]; [17]
  p53-positive nuclei, normalised: 0.165% (inactive)
[2]; [18]
  p53-positive nuclei, normalised: 0.252% (inactive)
[2]; [19]
  p53-positive nuclei, normalised: -0.0696%
[2]; [20]
  p53-positive nuclei, normalised: -0.0154%
[2]; [21]
  p53-positive nuclei, normalised: 0.208%
[2]; [22]
  p53-positive nuclei, normalised: 0.327%

## O=C1c2ccccc2C(=O)c2ccccc21
[1]; [23]
  nuclei count, normalised: 102%
[1]; [24]
  nuclei count, normalised: 96.8%
[2]; concentration not given here
  p53-positive nuclei, normalised: -0.00139% (inactive)
[2]; [25]
  p53-positive nuclei, normalised: -0.102%

## C[C@]12NC(Cc3ccccc31)c1ccccc12
[1]; [3]
  nuclei count, normalised: 121%
[1]; [4]
  nuclei count, normalised: 112%
[2]; [5]
  p53-positive nuclei, normalised: -0.107% (inactive)
[2]; [6]
  p53-positive nuclei, normalised: -0.588%

## CCCCC/C=C\C/C=C\C/C=C\C/C=C\CCCC(=O)NCCF
[1]; [23]
  nuclei count, normalised: 90.3%
[1]; [24]
  nuclei count, normalised: 90.8%
[2]; concentration not given here
  p53-positive nuclei, normalised: 0.105% (inactive)
[2]; [25]
  p53-positive nuclei, normalised: -0.0127%
